Laboratory results taken from ChEMBL document CHEMBL4513146, “CO-ADD screening of Karazin Kharkiv National University (Ukraine) compounds”.
Results with a measured potency or affinity are listed apart.

How the values were obtained:
Staphylococcus aureus = settings: Concentration 32 ug.mL-1;; ASSAY_TEST Inhibition of Bacterial Growth; detection method Absorption (OD600); MEDIA CAMHB; plate type 384well; NBS; CORNING #3640; time 18 hr
Escherichia coli = settings: Concentration 32 ug.mL-1;; ASSAY_TEST Inhibition of Bacterial Growth; detection method Absorption (OD600); MEDIA CAMHB; plate type 384well; NBS; CORNING #3640; time 18 hr

SMILES	Inhibition (Staphylococcus aureus) [%]	Inhibition (Escherichia coli) [%]
COc1cccc(-n2ccn3c(SCC(=O)NCc4ccc(Cl)cc4)nnc3c2=O)c1	10.06	-3.71
O=C(Cn1nc2nc(Nc3ccc(F)cc3)ccn2c1=O)Nc1ccc(F)cc1	-16.48	-2.62
Cc1ccc(-n2ccn3c(=O)n(Cc4cccc(Cl)c4)nc3c2=O)cc1C	7.38	0.11
COc1ccc(OC)c(NC(=O)Cn2nc3c4cc(-c5ccc(Cl)cc5)nn4ccn3c2=O)c1	-2.94	-2.51
Cc1ccc(-c2ccc3nn(Cc4cccc(Br)c4)c(=O)n3n2)cc1C	9.24	-2.14
O=C(CSc1nnc2c3cc(-c4ccc(F)cc4)nn3ccn12)NCc1ccccc1	-2.17	-6.24
CCOc1ccc(-n2ccn3c(SCC(=O)c4cccc(OC)c4)nnc3c2=O)cc1	10.49	-5.2
CCCCc1ccc(NC(=O)Cn2nc3c(Sc4ccccc4)nccn3c2=O)cc1	4.84	-9.71
O=C(Cn1nc2c3cc(F)ccc3ncn2c1=O)Nc1ccc2c(c1)OCO2	5.65	-3
CCc1cccc(NC(=O)Cn2nc3ccc(SC4CCCCC4)nn3c2=O)c1	13.65	-0.36
O=C(CSc1nnc2c(=O)n(-c3ccc(F)cc3)ccn12)NCC1CCCO1 (centres undefined)	0	-8.97
COc1ccc(-c2cc3c4nnc(CCC(=O)NCc5ccccc5Cl)n4ccn3n2)cc1	0.8	-2.58
O=c1c2nnc(SCc3ccc(F)cc3)n2ccn1-c1ccc(Br)cc1	3.87	-5.68
Cc1ccc(CNC(=O)Cn2nc3c(Oc4ccccc4C)nccn3c2=O)cc1	5.58	-1.39
Cc1ccc(-c2ccc3nn(CC(=O)Nc4cccc(Cl)c4)c(=O)n3n2)cc1C	-4.46	-9.75
Cc1cc(C)c(NC(=O)CSc2nc3ccccc3n3c(C)nnc23)c(C)c1	9.68	-6.86
Cc1nnc2ccc(S(=O)(=O)N(Cc3cccc(F)c3)c3ccc4c(c3)OCO4)cn12	-10.23	-15.4
COc1ccc(-c2cc3c4nnc(SCC(=O)Nc5cccc(C#N)c5)n4ccn3n2)cc1	1.06	-0.96
Cc1ccc(Oc2nc3ccccc3n3c(=O)n(CC(=O)Nc4cccc(C(F)(F)F)c4)nc23)cc1	0.5	-3.3
Cc1cc(C)c(NC(=O)Cn2nc3ccc(-c4ccc(C)c(C)c4)nn3c2=O)c(C)c1	-8.09	-15.6
CCc1nnc2c(SCC(=O)Nc3ccc(C(C)=O)cc3)nc3ccccc3n12	4.71	4.62
O=c1n(Cc2nc(-c3ccc4c(c3)OCO4)no2)nc2ccc(-c3ccccc3)nn12	-9.1	-9.98
CC(C)NC(=O)CSc1nnc2c(=O)n(Cc3ccc(F)cc3)ccn12	-0.55	-7.51
CCOc1ccc(C(=O)CSc2nnc3c(=O)n(-c4ccc(F)cc4)ccn23)cc1	23.03	1.42

SMILES	Inhibition (Staphylococcus aureus) [%]	Inhibition (Escherichia coli) [%]
Cc1ccc(Sc2nccn3c(=O)n(CC(=O)Nc4cccc(Br)c4)nc23)c(C)c1	-7.2	-13.08
Cc1ccc(NC(=O)Cn2c(=O)c3nnc(C)n3c3ccccc32)cc1F	11.98	-4.13
Cc1ccc(-c2ccc3nn(CC(=O)N4CCN(c5ccccc5F)CC4)c(=O)n3n2)cc1C	3.55	-1.18
CCC(C)NC(=O)CSc1nnc2c(=O)n(Cc3ccc(F)cc3)ccn12 (centres undefined)	1.4	-9
Cn1c(=O)c2ccc(C(=O)NC3CCCC3)cc2n2c(SCc3c(F)cccc3Cl)nnc12	12.53	0.61
O=C(Cn1nc2c(Oc3ccccc3)nccn2c1=O)Nc1ccc2c(c1)OCO2	2.59	-7.1
O=C(Cn1nc2c(Oc3ccccc3)nccn2c1=O)Nc1ccc2c(c1)OCCO2	7.17	2.24
Cc1cc2nn(CC(=O)NC3CCCCC3)c(=O)n2c(Nc2ccc(F)c(C)c2)n1	11.08	0.19
Cc1ccc(-n2ccn3c(SCC#N)nnc3c2=O)cc1C	11.84	-4.03
Cc1ccc(-c2ccc3nn(Cc4ccc(Cl)cc4)c(=O)n3n2)cc1C	-1.51	-5.81
COc1ccc(-c2cc3c4nn(CC(=O)Nc5cccc(C)c5)c(=O)n4ccn3n2)cc1	1.22	-1.93
Cc1nnc2c(=O)n(CC(=O)Nc3ccc(F)cc3F)c3ccccc3n12	10.56	-0.32
CC(C)Sc1ccc2nn(CC(=O)Nc3ccc(F)cc3Cl)c(=O)n2n1	-4.06	-3
COc1ccc(N(Cc2cccc(Cl)c2)S(=O)(=O)c2ccc3nnc(C)n3c2)cc1	13.9	0.81
O=C(CCc1nnc2c(N3CCCCC3)nc3ccccc3n12)NCc1ccccc1Cl	7.81	4.64
COc1cc(OC)c(NC(=O)Cn2nc3c(Sc4ccc(C)cc4C)nccn3c2=O)cc1Cl	-8.98	-14.71
Cc1ccc(NC(=O)CSc2nnc3c(=O)n(-c4ccccc4)ccn23)c(C)c1	7.2	-16.98
Cc1nnc2ccc(S(=O)(=O)N(Cc3ccccc3)c3ccc(Cl)cc3)cn12	1.7	-13.98
COc1cccc(CNC(=O)CSc2nnc3c(=O)n(-c4ccc(C)c(C)c4)ccn23)c1OC	3.35	-0.9
CCc1nnc2c(S(=O)(=O)N(Cc3cccc(Cl)c3)c3ccccc3)cccn12	4.22	-6.56
O=C(CCc1nnc2c(N3CCCCC3)nc3ccccc3n12)NCc1ccc(Cl)cc1	12.63	0.78
COc1ccc(N2CCN(C(=O)Cn3nc4ccc(-c5ccccc5)nn4c3=O)CC2)cc1	15.35	1.42
O=c1c2sccc2n2c(=O)n(Cc3ccccc3F)nc2n1CCc1ccccc1	9.4	0.41
O=C(Cn1nc2c3c4c(sc3ncn2c1=O)CCCC4)N1CCc2ccccc2C1	0.97	2.08

SMILES	Inhibition (Staphylococcus aureus) [%]	Inhibition (Escherichia coli) [%]
O=C(Cn1nc2c(N3CCOCC3)nccn2c1=O)NCc1cccc(C(F)(F)F)c1	16.25	-1.74
Cc1ccc(-c2nc(CSc3nc4ccccc4n4c(C(C)C)nnc34)c(C)o2)cc1	-8.56	-6.52
Cc1ccc(-c2ccc3nn(Cc4ccc(N5CCCC5=O)cc4)c(=O)n3n2)cc1	5.05	-5.45
Cc1cc2nn(CC(=O)Nc3cc(F)ccc3F)c(=O)n2c(Nc2ccc(C)c(F)c2)n1	0.88	-8.4
CCC(C)NC(=O)Cn1nc2n(CCC(=O)NC3CCCCC3)c(=O)c3ccccc3n2c1=O (centres undefined)	-5.52	-15
CCOC(=O)c1ccc(NC(=O)Cn2nc3c(N4CCOCC4)nccn3c2=O)cc1	2.06	-3.52
Cc1ccc(-c2ccc3nn(CC(=O)Nc4ccc(Br)cc4)c(=O)n3n2)cc1C	15.41	-2.09
COc1ccc(NC(=O)Cn2nc3c(N4CCOCC4)nccn3c2=O)c(OC)c1	14.25	-1.5
CCCCc1ccc(NC(=O)Cn2nc3ccc(C(=O)Nc4ccc(OC)cc4)cn3c2=O)cc1	3.96	-4.6
O=S(=O)(c1cccn2cnnc12)N(Cc1ccccc1F)c1ccc(F)c(F)c1	-22.58	5.15
O=C(CSc1nnc2c(=O)n(-c3ccc(Br)cc3)ccn12)Nc1cc(F)ccc1F	11.71	-2.54
Cc1ccccc1CSc1nnc2c(=O)n(-c3ccc(Br)cc3)ccn12	1.11	-8.83
Cc1ccc(CNC(=O)Cn2nc3ccc(SC4CCCCC4)nn3c2=O)cc1	11.69	-11.87
CCCCOc1ccc(-c2cc3c4nnc(SCC(=O)Nc5ccc(Cl)cc5)n4ccn3n2)cc1	6.59	-0.55
Cc1cccc(NC(=O)CSc2nnc3ccc(C(=O)Nc4cccc(F)c4)cn23)c1C	10.8	-1.92
O=C(CSc1nnc2c(=O)n(-c3ccc(Br)cc3)ccn12)c1c[nH]c2ccccc12	12.46	-2.65
COc1cccc(NC(=O)Cn2nc3c4c5c(sc4ncn3c2=O)CCCC5)c1	2.27	-1.99
COc1ccc(N(Cc2ccc(Cl)cc2)S(=O)(=O)c2ccc3nncn3c2)cc1	-6.81	-4.15
Cc1cc2nn(CC(=O)Nc3ccccc3)c(=O)n2c(Nc2ccc(C)c(F)c2)n1	8.29	-1.41
O=C(Cn1nc2ccc(SC3CCCCC3)nn2c1=O)Nc1ccc2c(c1)CCC2	4.8	-2.69
O=C(Cn1nc2c3sc(N4CCCC4)nc3ncn2c1=O)Nc1ccc(F)c(Cl)c1	15.3	1.03
Cc1ccc(-c2cc3c4nn(CC(=O)NCc5ccc(Cl)cc5)c(=O)n4ccn3n2)cc1C	6.87	6.43
COc1cccc(Oc2nccn3c(=O)n(CC(=O)NCc4cccs4)nc23)c1	7.35	-2.75
O=C(Cn1nc2c(Sc3cccc(F)c3)nccn2c1=O)Nc1cccc(C(F)(F)F)c1	12.33	-0.7
